High-throughput results from PubChem BioAssay.
Pf growth 48h: Primary qHTS for delayed death inhibitors of the malarial parasite plastid, 48 hour incubation. Potency, µM (highest dose often 28.7 µM), actives largely listed as inhibitors. 310,000 compounds, 5.9% hits. P. falciparum luciferase growth in erythrocytes, 48 h
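Erythrocytes infected with P. falciparum carrying an integrated firefly luciferase reporter (2% hematocrit, 0.1% parasitemia final) were exposed to compounds in RPMI 1640 with 0.5% Albumax at 37 C, 5% CO2. Growth inhibition was scored as reduced luminescence.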
AMA1 RON2 block: qHTS for Inhibitors of AMA1-RON; Towards Development of Antimalarial Drug Lead: Primary Screen | AlphaScreen AMA1-biotinylated RON2 peptide binding | Potency, µM (highest dose often 58.2 µM), actives largely listed as inhibitors | 360,000 compounds, 0.2% hits | AID 720542, 2013; note: nearly all actives have a fitted effect of over 45% in size
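AMA1 (3D7) with his tag at 25 nM final met compounds first, then biotinylated RON2 peptide at 25 nM; detection used donor plus acceptor beads, 10 µg/mL apiece, read by AlphaScreen after 30 min at room temperature.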
Pf growth 96h: Primary qHTS for delayed death inhibitors of the malarial parasite plastid, 96 hour incubation | P. falciparum luciferase reporter growth, 96 h | Potency, µM (highest dose often 28.7 µM), hits mostly inhibitors | 320,000 compounds, 6.9% hits | AID 504834, 2011
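Infected RBCs, 2% Hct / 0.05% parasitemia final; luciferase-reporter P. falciparum; cpd 96 h, 37 C, 5% CO2; luciferase detection reagent; luminescence.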
HCV inhibitor: qHTS Assay for Inhibitors of Hepatitis C Virus (HCV). Huh7.5.1 HCVcc-Cre infection, luciferase reporter, 44 h. Potency, µM (series often up to 41.8 µM), actives largely listed as inhibitors. 340,000 compounds, 3.4% hits. AID 651820, 2012
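Infectious HCVcc-Cre (~0.5 moi) was added to cells just after compound, with cells seeded 4 h earlier at 1,000 per well. Luciferase activity after 44 h culture reported infection; substrate was incubated 15 min at room temperature before reading.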
Large screens that a line does not name were inactive. Only some compounds are listed: those with a hit (about 11% of all), similar ones and a draw of the others. Calls come from the whole dose curve; as a rule, active = well fitted curve in the direction sought with a large enough effect; inconclusive = small, poorly fitted or top-dose-only effect, or another doubt; inactive = no such curve, though single readings can be large; an effect the other way counts as inactive or inconclusive.

O=C(C[n+]1cccc(CNC(=O)c2ccc(OC(F)F)cc2)c1)Nc1ccc(F)cc1	Pf growth 48h 8.3µM, Pf growth 96h 0.74µM
CN1CCN(CCCN2c3ccccc3Sc3ccc(S(=O)(=O)N(C)C)cc32)CC1	Pf growth 48h 13µM, Pf growth 96h 3.6µM, HCV inhibitor inconclusive
COc1ccccc1NS(=O)(=O)c1ccc(C)c(NC(=O)c2c(C)noc2C)c1	none
Cn1c(COc2ccccc2O)[n+](C)c2ccccc21	none
Cc1cc(C)c2c(c1)/C(=N/NC(=O)c1cc(C)oc1C)CCC2	Pf growth 48h inconclusive
COC(=O)c1ccc(/C=C/C(=O)OCC(=O)Nc2ncc(Cl)cc2Cl)cc1	Pf growth 48h 12µM, Pf growth 96h inconclusive
O=C(CSc1nc2cc(Cl)ccc2o1)NC1CC1	none (no result: Pf growth 48h, Pf growth 96h)
Cc1ccccc1NC(=S)NC(NC(=O)c1ccccc1C)C(Cl)(Cl)Cl (stereo not given)	Pf growth 48h inconclusive, Pf growth 96h 2.6µM, HCV inhibitor inconclusive
COC(=O)CCC[C@H]1CC2(C[C@H](CCCO[Si](C)(C)C(C)(C)C)N1C(=O)OC(C)(C)C)OCCO2	Pf growth 48h inconclusive, HCV inhibitor inconclusive
O=C(NCc1ccccc1)C1(CC2CC(c3ccccc3)=NO2)CCNCC1 (stereo not given)	Pf growth 48h 12µM, Pf growth 96h inconclusive, HCV inhibitor inconclusive
COc1cccc(-n2nnc3c(=O)n(CC(=O)NC4CCCC4)cnc32)c1	Pf growth 96h 0.329µM
COc1ccc(-c2csc(Nc3cccc(C)n3)n2)cc1	Pf growth 96h inconclusive, HCV inhibitor inconclusive
Fc1cc(F)c(NC(=S)N2CCOCC2)c(F)c1	none
Cc1ccccc1C(=O)Nc1cccc(NC(=O)c2ccc(F)cc2)c1	Pf growth 96h 10.4µM, HCV inhibitor inconclusive
Cc1ccc(Oc2nc3ccccc3n3cccc23)cc1	HCV inhibitor 7.94µM
C/C(=C\c1cccc(Cl)c1Cl)C(=O)c1c(C)cc(C)[nH]c1=O	Pf growth 96h 19µM
COc1ccc(C(=O)Nc2ccccc2C(=O)NCc2ccco2)cc1OC	Pf growth 96h inconclusive, HCV inhibitor inconclusive (no result: Pf growth 48h)
O=C(COc1ccc(-c2nnc(N3CCCCC3)c3ccccc23)cc1)N1CCCCC1	Pf growth 48h 12µM, Pf growth 96h 8.3µM
CCc1ccc(C(C)NC(=S)NC2CCCCC2)cc1 (stereo not given)	Pf growth 48h inconclusive, HCV inhibitor inconclusive
O=C(Nc1cccc(O)c1)C1CC(c2ccc(Cl)cc2)=NO1 (stereo not given)	none
CC(OC(=O)CN1C(=O)NC2(CCCC2)C1=O)C(=O)Nc1cccc(Cl)c1 (stereo not given)	none
COc1cccc(C2=NOC(C(=O)Nc3cc(C)on3)C2)c1 (stereo not given)	none
CC(C)C(c1nnnn1C1CCCC1)N1CCc2ccccc21 (stereo not given)	Pf growth 48h inconclusive, Pf growth 96h inconclusive
CC1Nc2ccc(C(=O)NC3CCCCC3)cc2NC1=O (stereo not given)	none
COc1ccc(N(C(=O)c2ccccc2C)S(=O)(=O)c2cccs2)cc1	Pf growth 48h inconclusive, Pf growth 96h 8.28µM, HCV inhibitor inconclusive
Cn1nc(-c2ccc(C(=O)Nc3ccc(F)cc3)cc2)c2ccccc2c1=O	Pf growth 48h inconclusive, HCV inhibitor inconclusive
COCCNC(=O)C1(C)CCCN(C(=O)COc2ccccc2)C1 (stereo not given)	none (no result: Pf growth 48h, Pf growth 96h, HCV inhibitor)
COc1cccc(N2CCN(Cc3nc(N)nc(Nc4ccccc4OC)n3)CC2)c1	Pf growth 48h inconclusive, Pf growth 96h 0.329µM
NS(=O)(=O)c1ccc(CCNC(=O)c2cc([N+](=O)[O-])ccc2N2CCCCC2)cc1	Pf growth 48h inconclusive, Pf growth 96h inconclusive, HCV inhibitor inconclusive
Cc1cc2cc(CN(Cc3nnnn3C3CCCCC3)CC3CCCO3)c(=O)[nH]c2cc1C (stereo not given)	Pf growth 48h 8.28µM
Cc1cc(C)n(C(=O)C23CC4CC(CC(C4)C2)C3)n1	none (no result: AMA1 RON2 block)
Cc1cc(/C=C2/NC(=O)N(Cc3ccccc3F)C2=O)c(C)n1-c1ccccn1	Pf growth 48h 9.3µM, Pf growth 96h inconclusive
COC(=O)c1[nH]c2ccccc2c1NC(=O)CN1CCC(C(N)=O)(N2CCCCC2)CC1	Pf growth 48h 13µM (no result: Pf growth 96h)
Cc1cccc(Cn2ncc(Cl)c(Cl)c2=O)c1	HCV inhibitor 3.5µM
CC(C)C(c1nnnn1C1CCCCC1)N1CCCc2ccccc21 (stereo not given)	Pf growth 48h 9.3µM
CC1(C)CC(=O)C=C(NCC(O)c2ccccc2)C1 (stereo not given)	Pf growth 96h inconclusive
N=C1C(c2ccccc2)=C(O)CN1c1cccc2ccccc12	none
O=C(O)c1cccc(NC(=S)NC(NC(=O)c2cccc([N+](=O)[O-])c2)C(Cl)(Cl)Cl)c1 (stereo not given)	none
Oc1ccccc1Nc1nc(NCc2ccco2)c2ccccc2n1	Pf growth 48h inconclusive, Pf growth 96h 2.1µM, HCV inhibitor 13µM
CC(C)CNS(=O)(=O)c1ccc(OCC(=O)NCC2CCCO2)c(Cl)c1 (stereo not given)	Pf growth 96h inconclusive
CCn1c2ccccc2c2cc(NC(=O)CSc3nnc(-c4ccccc4OC)n3N)ccc21	Pf growth 48h inconclusive, HCV inhibitor inconclusive
COc1ccc(S(=O)(=O)N2CCOC2CNC(=O)C(=O)NCCc2c[nH]c3ccccc23)cc1C (stereo not given)	Pf growth 48h inconclusive, Pf growth 96h 9.3µM, HCV inhibitor 11µM
CCn1cc(C(=O)NC(C)C23CC4CC(CC(C4)C2)C3)cn1 (stereo not given)	Pf growth 48h inconclusive, AMA1 RON2 block inconclusive, Pf growth 96h 5.22µM
CC12CCC(=O)N1C(C(=O)Nc1cccc(F)c1)CS2 (stereo not given)	none
COc1cccc(N2CCN(C(=S)Nc3ccccc3OC)CC2)c1	Pf growth 96h 9.28µM
O=C(Nc1ccc(Nc2ccccc2)cc1)c1c(Cl)cccc1Cl	HCV inhibitor 10µM (no result: Pf growth 48h, Pf growth 96h)
Cc1c(NC(=O)c2cc(-c3ccc(Cl)cc3)on2)c(=O)n(-c2ccccc2)n1C	none
COC(=O)N/N=C/c1ccc([N+](=O)[O-])s1	Pf growth 48h 15µM, Pf growth 96h 8.3µM, HCV inhibitor inconclusive
N#C/C(=C\c1ccc(-c2ccc([N+](=O)[O-])cc2Br)o1)C(=O)N1CCN(c2ccccc2)CC1	Pf growth 96h inconclusive
Cc1cc(/C=C2\C(=O)NC(=O)N(Cc3ccco3)C2=O)c(C)n1-c1ccc(C(=O)O)cc1	none
C=C1C(=O)C2=CC1CCC(=O)C1(C)CCC(OC(C)=O)C(C)(C)C1CC2O (stereo not given)	HCV inhibitor 11µM (no result: Pf growth 48h, Pf growth 96h)
COc1cc(C2C(C#N)=C(N)OC3=C2C(=O)CCC3)cc(OC)c1OC(=O)N1CCOCC1 (stereo not given)	Pf growth 96h 4.65µM
CCOc1ccccc1N(CC(=O)NC(C)(C)C)C(=O)CCC(=O)Nc1nccs1	Pf growth 48h inconclusive
